Only some compounds are listed: those with a hit (about 1% of all), similar ones and a draw of the others.
E-sel TNF inh = E-selectin induction blockers in HUVEC – imaging, immunofluorescence, high content, primary screen. HUVEC TNFa-induced E-selectin immunofluorescence. inhibition, % at 2 µM. 120,000 tested, 0.71% active. AID 1246, 2008;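 active = inhibition above the batch mean plus 3 SD, and confirmed as a hit on visual image review, cut at about 43% in these data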;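 also: 0% = TNF-stimulated DMSO wells and 100% = unstimulated control wells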
VCAM1 TNFa inh = inhibitors of TNFa-induced VCAM1 expression, primary screen, imaging, HUVEC, TNFa stimulus, immunofluorescence. HUVEC TNFa-induced VCAM-1 immunofluorescence, high-content imaging. inhibition, % at 2 µM. 95,000 tested, 0.48% active;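 active = inhibition above the batch mean plus 3 SD, with images confirmed as a hit by eye, cut at about 37% in these data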;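 also: 0% = TNF-stimulated DMSO wells and 100% = unstimulated control wells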
F-actin modifier = modifiers of F-actin cytoskeleton organization, primary screen, imaging, HUVEC, phalloidin staining, high-content imaging | HUVEC TNFa F-actin phalloidin imaging | inhibition, % at 2 µM | 91,000 tested, 0.18% active | AID 836, 2007;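 active = inhibition above the batch mean plus 3 SD and confirmed as a hit by visual image inspection, cut at about 30% in these data, passing the limit was not always enough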
HUVEC tox TNFa = cytotoxicity in TNFa-stimulated HUVEC, primary screen, cytotoxicity control for VCAM1 expression modulator project, imaging, Hoechst nuclei count; cell count reduction, % at 2 µM; 93,000 tested, 0.17% active; AID 848, 2007; HUVEC TNFalpha-stimulated, Hoechst cell count;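 active = cell count reduction exceeding the screen mean by over 5 SD, scaled to untreated wells per plate, cut at about 78% in these data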;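 also: cells counted after 24 h of TNF alpha exposure following the 1 h pretreatment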
Active calls of the source: *; / = no result shown.

SMILES | E-sel TNF inh | VCAM1 TNFa inh | F-actin modifier | HUVEC tox TNFa
Cc1oc2c(CN3CCOCC3)c(O)ccc2c(=O)c1-c1ccc(Br)cc1 | 4 | 29 | 2 | -40
Cc1cc(C(=O)NN)c2cc(Br)ccc2n1 | -10 | 56* | 12 | 52
CCN(CC)CCN1C(=O)C(=O)/C(=C(/O)c2cnn(-c3ccccc3)c2C)C1c1ccc(C)o1 (configuration not stated) | 5 | -10 | -15 | 8
COc1cccc(N2CC(C(=O)Nc3nnc(SCc4ccccn4)s3)CC2=O)c1 (configuration not stated) | -23 | / | / | /
Nc1ccc2c(c1)N1CCN=C1S2 | 73* | 11 | 0 | -19
CCC(=O)NCC(c1ccco1)N1CCN(c2ccc(OC)cc2)CC1 (configuration not stated) | 39 | / | / | /
COc1ccccc1N(C)S(=O)(=O)c1ccc(C(=O)NCC(C)C)cc1 | 13 | 74* | -26 | 28
O=S1(=O)CCN(C(CO)c2ccccc2)CC1 (configuration not stated) | -11 | / | / | /
CC1(C)CC(=O)C(C=NCC2CCCO2)=C(O)C1 (configuration not stated) | 80* | -6 | 12 | 3
OCCNCC(O)Cn1ccc2ccccc21 (configuration not stated) | -20 | 100* | / | /
O=C(NCc1ccco1)c1ccc(COc2cccc3ccccc23)cc1 | 36 | / | / | /
O=C(CSc1nnc(-c2cccs2)n1-c1ccccc1)N1CCCC1 | 21 | 59 | -44 | 88*
O=C(O)c1cccc(S(=O)(=O)Nc2ccccc2Cl)c1 | 29 | 95* | 1 | -11
Cc1cc(NC2CCCCC2)nc(NCc2ccccc2)n1 | -5 | / | / | /
CCN(CC)C(=O)c1cnn(-c2ccccc2)c1NC(=O)c1ccco1 | -2 | 2 | 15 | -22
Cn1cc([N+](=O)[O-])c(C(=O)Nc2ccc(Br)cn2)n1 | 54* | 0 | -2 | -12
CCOC(=O)c1ccc(NC(=O)CN2C(=O)CCC2=O)cc1 | 25 | 18 | 10 | 3
Cc1cccc(OCc2nnc(SCC(=O)Nc3cccc(C(=O)N4CCOCC4)c3)n2C)c1C | 2 | / | / | /
COc1ccc(N(C)C(=O)c2ccc3nc(-c4ccccc4)c(-c4ccccc4)nc3c2)cc1 | -35 | 14 | -11 | -22
COCCNC(=O)C(c1cccs1)N(Cc1ccccc1)C(=O)Cn1nnc2ccccc21 (configuration not stated) | 14 | 11 | -3 | -12
O=C(Nc1cc(=O)[nH]c2ncnn12)c1ccccc1 | -6 | 3 | -16 | -6
CCC(=O)N1CCN=C1SCc1ccccc1 | -3 | -7 | -6 | -13
CCN1CCN(S(=O)(=O)c2cccc([N+](=O)[O-])c2)CC1 | 11 | 4 | -15 | -4
Cc1cc(C)cc(OCC(=O)Nc2nonc2NC(=O)COc2cc(C)cc(C)c2)c1 | -11 | 78* | -32 | 76
COc1cnn(-c2ccccc2)c(=O)c1SCc1ccc(Cl)c(Cl)c1 | 2 | 6 | 16 | -19
SMILES | E-sel TNF inh | VCAM1 TNFa inh | F-actin modifier | HUVEC tox TNFa
O=C(NCc1ccco1)C1CC(c2cccc([N+](=O)[O-])c2)=NO1 (configuration not stated) | 100* | -6 | 26 | 2
CCOc1ccc(C2=Nn3c(nnc3-c3ccccc3OC)SC2)cc1 | 29 | 99* | -12 | 70
CCOC(=O)N1CCC(N2CCN(S(=O)(=O)c3ccc(NC(C)=O)cc3)CC2)CC1 | 100* | 15 | -11 | -10
O=C(NCCc1nc2ccccc2[nH]1)/C(=C/c1ccc2c(c1)OCO2)NC(=O)c1ccccc1Cl | 29 | / | / | /
CS(=O)(=O)N1CCc2cc(-c3csc(NC(=O)Cc4cccs4)n3)ccc21 | 93* | -3 | 48 | -34
Cc1onc(-c2ccccc2Cl)c1C(=O)OCN1C(=O)c2ccccc2C1=O | 15 | -4 | -10 | 1
Cc1ccc(S(=O)(=O)NCc2ccc(C(=O)NC3CC3)cc2)cc1 | -20 | / | / | /
CCn1ccnc1C(O)c1cccc(OC)c1 (configuration not stated) | -3 | -9 | 64* | -11
Cc1c(NC(=O)c2c(N)n(-c3ccccc3)c3nc4ccccc4nc23)c(=O)n(-c2ccccc2)n1C | 77* | / | / | /
CN=C(Nc1cc(C)nn1CCC#N)c1ccccc1F | 5 | 3 | 67* | -14
CN(C)c1cccc(C(=O)Nc2ccc(N3CCOCC3)cc2)c1 | 6 | 1 | 32* | -46
CCSc1nc2ccccc2n1C(=O)/C=C\c1ccc(OC)c(OC)c1 | -46 | 94* | 23 | 22
O=C(CS(=O)c1ccc(C(F)(F)F)cc1[N+](=O)[O-])Oc1ccccc1 (configuration not stated) | 84* | 88* | 29 | 20
CCOC(=O)c1cccc(NC(=O)CSc2nnc(-c3ccoc3C)n2CCOC)c1 | 100* | 50 | -73 | 91*
Cc1nc2ccccc2n1CCCOc1ccccc1 | -1 | 62* | -6 | 88*
COc1ccc(CC(=O)Nc2ccc(-c3noc(-c4cccc(OC)c4)n3)cc2)cc1 | -10 | 39* | -20 | 10
COC(=O)c1ccccc1NC(=O)Cn1c(-c2nonc2N)nc2ccccc21 | -16 | 79* | 18 | 44
CCOc1ccc(N2C(=O)CSC2c2ccncc2)cc1 (configuration not stated) | 14 | 91* | 40 | -48
O=C(NCCN1CCOCC1)c1c[nH]c2ccc(S(=O)(=O)N3CCOCC3)cc2c1=O | -20 | / | / | /
Cc1ccc(CCNC(=O)C2CCCN(S(=O)(=O)c3c(C)noc3/C=C/N(C)C)C2)cc1 (configuration not stated) | 55* | 0 | 4 | -20
Cc1ccc(C(=O)OCn2ncc(Cl)c(Cl)c2=O)cc1 | 100* | 36* | -24 | 5
N#Cc1cc2c(nc1SCC(=O)N1CCCCC1)CCCCC2 | -28 | 7 | -2 | -18
O=S(=O)(NCC(c1cccnc1)N1CCOCC1)c1cccs1 (configuration not stated) | -10 | 11 | 2 | -18
O=C(NNc1cc(N2CCCC2)nc(N2CCCC2)n1)c1ccc([N+](=O)[O-])cc1 | -20 | / | / | /
CCn1c(SCC(=O)NCC2CCCO2)nc2c(c1=O)SC(C)C2 (configuration not stated) | 92* | / | / | /
SMILES | E-sel TNF inh | VCAM1 TNFa inh | F-actin modifier | HUVEC tox TNFa
O=Cc1cc2ccccc2nc1SCc1ccc(Cl)c(Cl)c1 | 6 | 72* | -49 | 69
C/C(N)=C(/C#N)C(=O)COC(=O)CCS(=O)(=O)c1ccccc1 | -19 | -20 | -30 | -20
CC1CN(C(=O)/C(C#N)=C2\N=C(NC(=O)c3ccccc3Cl)c3ccccc32)CC(C)O1 (configuration not stated) | 93* | / | / | /
Cc1nc(SCC(=O)NC(C)c2ccccc2)c2oc3ccccc3c2n1 (configuration not stated) | -13 | -16 | 8 | -2
Nc1ccc(C(=O)OCC(=O)N2CCc3ccccc3C2)cc1[N+](=O)[O-] | -7 | / | / | /
CC1(C)Cc2c(sc(NC(=O)C(C)(C)C)c2C#N)C(C)(C)N1 | -20 | -13 | 76* | 89*
CC(C)Oc1ccccc1C1CC(=O)Nc2cc3c(cc21)OCCO3 (configuration not stated) | -8 | 86* | 2 | 46
Fc1ccccc1SCc1nnc(-c2ccccc2Br)o1 | 68* | / | / | /
N#Cc1ccc(-c2csc(NNC(=O)c3ccccc3)n2)cc1 | 7 | 5 | 16 | -4
COc1ccc2nc(C)cc(SCC(=O)NNC(=O)COc3ccc(C)cc3)c2c1 | / | -7 | 15 | -9
CC(/C=N/NC(=O)CN1CCN(Cc2ccc(Cl)cc2)CC1)=C\c1ccco1 | 9 | / | / | /
O=C1CC(N2CCOCC2)C(=O)N1Cc1ccc(N2CCCC2=O)cc1 (configuration not stated) | -12 | -3 | -17 | -15
CCC(C(=O)OC)n1c(-c2ccccc2)nc2ccccc2c1=O (configuration not stated) | 64* | / | / | /

High-throughput results from PubChem BioAssay.
